This is an account of results in PubChem BioAssay (NCI).

Experiment in all cases: NCI-60 one-dose screen, 48 h (100 = growth as untreated, 0 = no growth, -100 = all killed)
Conditions in all cases: 10 µM unless noted

Test [1] concerns HT29 colon.
The test system of test [2] is SNB-75 CNS.
Test [3] concerns SNB-19 CNS.
The subject of test [4] is U251 CNS.
The test system of test [5] is PC-3 prostate.
In test [6] the test system is SK-MEL-5 melanoma.
Test [7] relates to UACC-62 melanoma.
Test [8] deals with LOX IMVI melanoma.
Test [9] has as its system SK-MEL-28 melanoma.

This is part of a sample that, as a whole, favours compounds with a hit. Of some 83,000 tested, about 20% had one in any assay.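 Compound tested at a single concentration for 48 hours in 96-well plates; a percent growth value below 10 was scored as active.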 Unmarked numbers belong to inactive results. Activity calls are given as the source filed them.

In the case of `COc1ccc2cc(-c3nc(C)c(C(C)=O)c(-c4ccc(C)cc4)n3)ccc2c1`, the growth in test [1] is 82.4%; in test [2] it was 98.5%; in test [3], 92.8%; in test [4] it was 94.5%; in test [5] it was 85.9%; in test [6], 75.4%. Further, the results for the growth in [7], in test [8] and in [9] were 71.7%, 101% and 101%, respectively.
For the molecule `Cc1ccc(NC(=O)c2nc(S(C)=O)oc2-c2ccc(F)cc2)cc1Nc1nccc(-c2cccnc2)n1` (stereo not drawn), the growth in [1] was 1.98% (active); in test [2], 95.6%; in test [3], 74.2%; in test [4] it was 39.2%; in [5], 72.9%; in [6] it was 68.3%. The growth in [7] is 65%; in [8] it was -72.1% (active); in [9], 76.5%.
Regarding `COc1ccc(/C=C(/C(=O)N2CCN(c3ccccc3)CC2)c2cc(OC)c(OC)c(OC)c2)cc1N`, the growth is 7.35% (active) in test [1]; 53.3% in test [2]; 24.5% in test [3]; 14.5% in test [4]; 26.7% in test [5]; 7.37% (active) in test [6]. The growth is 27.9% in [7], 27.2% in test [8] and 64% in [9].
Regarding `O=C(CI)NCCNc1cccc2c(S(=O)(=O)O)cccc12`, the growth in test [1] is 110%; in test [2] it was 96.9%; in test [3], 89.7%; in test [4], 105%; in test [5], 102%; in [6], 99.6%. The results for the growth in test [7], in test [8] and in test [9] were 89.5%, 103% and 106%, respectively.
In the case of `c1ccc(C2=Nc3ccccc3SC2)cc1`, the growth is 109% in test [1]; 77.6% in [2]; 109% in test [3]; 94.9% in test [4]; 66.4% in test [5]; 105% in test [6]. In addition, the growth in test [7] is 96.7%; in test [8] it was 90.4%; in test [9], 109%.
Regarding `CNC(=O)c1cc(Oc2ccc(NC(=O)c3[nH]c(SC)nc3-c3ccc(F)cc3)cc2)ccn1`, the growth in [1] was 12.8%; in [2], 78.7%; in test [3], 99.3%; in test [4] it was 84.6%; in [5], 33.2%; in [6], 23.3%. In addition, the growth was 5.44% (active) in test [7], 57.7% in test [8] and 22.3% in test [9].
Take `CCC(C)C1NC(=O)c2nc(oc2-c2ccccc2)-c2csc(n2)-c2csc(n2)-c2nc(oc2C)-c2coc(n2)CNC(=O)C(C(C)CC)NC1=O` (stereo not drawn): the growth in [1] was -81.6% (active); in test [2] it was -86.3% (active); in test [3], -61.3% (active); in test [4] it was -83.4% (active); in [5], -85.6% (active); in test [6], -91.3% (active). The figures for the growth in test [7] and in test [8] were -70.5% (active) and -72.4% (active), respectively.
For the molecule `Cn1nc(C(F)(F)F)cc1-c1c[nH]c(OCc2ccc(Cl)cc2)c(-c2ccc(Cl)c(C(F)(F)F)c2)c1=O`, the growth in [1] is 5.99% (active); in test [2] it was -6.2% (active); in [3] it was 21.1%; in [4], 8.33% (active); in test [5] it was 5% (active); in [6], -63.9% (active). Further, the growth in test [7] is -14.9% (active); in test [8] it was 7.07% (active); in test [9], 10.1%.
As to `COc1cccc(Cn2c(-c3nonc3NC(C)=O)nc3ccccc32)c1`, the growth in test [1] is 21.5%; in test [2] it was 10.1%; in [3], 71.3%; in test [4], 27.1%; in [5] it was 21.4%; in test [6], 28.4%. Besides, the growth in test [7] is 45.2%; in test [8], 50.2%; in [9], 57.3%.
Take `C#CC[C@@H]1C[C@]2(C)[C@H]3CC=C4[C@H]5[C@@H](C)[C@H](C)CC[C@]5(C(=O)NCCCCCCCCN)CC[C@@]4(C)[C@]3(C)CC[C@H]2C(C)(C)[C@H]1OC(C)=O`: the growth in test [1] is -65.4% (active); in [2], 83.2%; in test [3], 64.8%; in [4], -90.8% (active); in test [5], -21.7% (active); in test [6] it was 91.9%. Moreover, the growth in test [7] is 105%; in test [8], -52.9% (active); in test [9] it was 103%.
In the case of `CC1(C)C(N(O)C(=O)Nc2ccc(Cl)cc2)N(c2ccc(Cl)cc2)C(=O)N1CC(=O)N/N=C/C=C/c1ccc([N+](=O)[O-])o1` (stereo not drawn), the growth is -43% (active) in test [1]; 9.93% (active) in test [2]; 48.5% in [3]; -14.4% (active) in [4]; 8.77% (active) in test [5]; -96.5% (active) in test [6]. In addition, the figures for the growth in [7], in [8] and in test [9] were -40.5% (active), 0.58% (active) and -55.5% (active), respectively.
Take `O=C(Nc1ccccc1Cl)Oc1ccc2ccccc2c1`: the growth in [1] is 98.9%; in test [2] it was 83.7%; in test [3], 98.3%; in test [4] it was 103%; in [5], 102%; in test [6], 110%. Moreover, the growth was 91.8% in test [7], 95.1% in [8] and 106% in test [9].
Regarding `CN1CCN(Cc2ccc(NC(=O)c3ccc(C#N)c(C#Cc4cnc(N)c5ncccc45)c3)cc2C(F)(F)F)CC1`, the growth in test [1] was 4.28% (active); in test [2], 112%; in [3], 115%; in [4] it was 55.6%; in [5], 81.1%; in [6], 87%. In addition, the growth is 58.8% in test [7] and 82.5% in [8].
On to `COc1ccc2nc(C)cc(Nc3ccccc3O)c2c1`, for which the growth is 18.9% in [1]; -93.2% (active) in [2]; 26% in [3]; -27.5% (active) in test [4]; 47.1% in [5]; 72.9% in test [6]. Besides, the figures for the growth in test [7], in test [8] and in test [9] were 56.5%, 2.48% (active) and 33.4%, respectively.
Consider `COc1ccc(/C(=C\c2cc(OC)c(OC)c(OC)c2)C(=O)N2CCN(c3ccccc3)CC2)cc1O`, for which the growth in test [1] was 101%; in test [2], 77.4%; in test [3], 97.6%; in test [4], 96.3%; in test [5], 84.4%; in test [6] it was 97.1%. In addition, the growth in test [7] was 88.4%; in [8], 94%; in [9] it was 105%.
